{"source": "PubChem BioAssay (EPA / NIEHS)", "note": "Activity calls are given as the source filed them. The calls were made as follows: active = hit-call score of the fitted dose curve at least 0.9, where 1 is the maximum; inactive = score below 0.9.", "data": [{"experiment": "CEETOX_H295R_MTT_cell_viability: Viability Assessment in the CeeTox HT-H295R MTT Assay (AID 2283718);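 as to AC50: curve fitted both ways so AC50 may mark viability loss or gain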", "experimental": "CEETOX_H295R is a cell-based, multiplexed-readout assay that uses H295R, a human adrenal gland cell line, with measurements taken at 48 hours after chemical dosing in a 96-well plate.CEETOX_H295R_MTT_cell_viability is one of 23 assay component(s) measured or calculated from the CEETOX_H295R assay. It is designed to make measurements of cell number, a form of viability reporter, as detected with […] signals by MTT cytotoxicity assay technology.The assay component endpoint CEETOX_H295R_MTT_cell_viability was analyzed with bidirectional fitting relation to DMSO as the negative control and baseline of activity. Using a type of viability reporter in the MTT cytotoxicity assay, gain or loss-of-signal activity can be used to monitor cellular processes to understand changes in proliferation. To generalize the intended target to other relatable targets, this assay endpoint is annotated to cell cycle, where the subfamily is proliferation.\nCell culture and media preparation procedures were conducted in accordance with OECD Test No. 456 guidelines, with minor modifications. H295R cells (ATCC CRL-2128) were expanded for 5 passages and frozen in batches in liquid nitrogen. Prior to the steroidogenesis assay, H295R cells were thawed and passed at least 4 times. The maximum passage was 10. Cells were maintained in a 1:1 mixture of DMEM/F12 supplemented with 5ml/L ITS+ Premix (BD Bioscience) and 12.5 ml/L Nu-Serum (BD Bioscience). After seeding cells into 96-well plates at 50-60% confluency, cells were allowed to adhere overnight. Prior to chemical testing, culture medium was replaced with 175 uL medium containing 10 uM forskolin to stimulate steroidogenesis for 48 hours. Following prestimulation, forskolin medium was replaced with medium containing test chemical solubilized in DMSO (ensuring a final concentration of 0.1% DMSO). Test chemicals were incubated for 48 hours, then the medium was removed and split into 2 vials containing approximately 75uL each, and stored at -80 C prior to hormone analysis. For steroid quantification, media samples were shipped to OpAns, LLC (Durham, NC) on dry ice, and samples were thawed to room temperature prior to liquid-liquid extraction. Steroid hormones were extracted from media samples using methyl tertbutyl ether (MTBE). An extra derivatization with dansyl chloride was included for estrogen (estrone and estradiol) detection only. Steroid hormones were separated by HPLC, eluted using a reverse phase C18 gradient with electrospray positive ionization, followed by quantification by tandem mass spectrometry (MS/MS). Data were acquired on a MassHunter Workstation Acquisition version B03.01 (Agilent Technologies, Inc.) and processed using MassHunter Quantitative Analysis for QQQ. Accuracy was determined for each hormone analyte from 3 standards to determine upper and lower limits of quantification (ULOQ and LLOQ, respectively) using a 7-point standard curve. Precision and accuracy of the extraction and quantification methods were calculated as the percent relative standard deviation (%RSD) of the spiked standards and percent spiked standard recovered, respectively. The goal was to achieve 100% accuracy (i.e., recover all spiked-in standard at quantification with minimal loss during run time) and good precision (i.e., have %RSD <15% to ensure reproducibility). Test medium was removed following chemical exposure, and cell viability was evaluated in the same wells by MTT. MTT procedures were as follows: after removal of test medium, 500 uL of 0.5 mg/ml of 3-[4,5-dimethylthiazol-2-y]2,5-diphenyltetrazoliumbromide solution was added to the cells. Following a 4-hour incubation at 37 C and 5% CO2 to allow formazan-crystal formation, the MTT solution was removed and blue formazan salt crystals were solubilized using 500uL anhydrous isopropanol with shaking for 20 minutes. Absorbance was read at 570 and 650nm using a Packard Fusion microplate reader. […]", "values": [{"smiles": "CCOc1cccc(C2(N3CCN(c4ccccc4)CC3)CCC(C)CC2)c1", "note": "(stereo not given)", "outcome": "inactive"}, {"smiles": "[As]#[In]", "outcome": "inactive"}, {"smiles": "Cc1ccc(N=C=O)cc1N=C=O", "outcome": "inactive"}, {"smiles": "CC(C)COC(=O)c1ccccc1C(=O)OCC(C)C", "outcome": "inactive"}, {"smiles": "c1ccc2c(c1)-c1cccc3cccc-2c13", "outcome": "inactive"}, {"smiles": "CCCCCOC(=O)c1ccccc1C(=O)OCCCCC", "outcome": "inactive"}, {"smiles": "COP(=S)(OC)SCN1C(=O)c2ccccc2C1=O", "outcome": "inactive"}, {"smiles": "CC(C)N(Cc1ccccc1)C(=O)C(C)(C)C", "outcome": "inactive"}, {"smiles": "Oc1ccc2ccc3cccc4ccc1c2c34", "outcome": "inactive"}, {"smiles": "Cn1cc(-c2ccccc2)c(=O)c(-c2cccc(C(F)(F)F)c2)c1", "outcome": "inactive"}, {"smiles": "CCCCCCCCCCCCCN1CC(C)OC(C)C1", "note": "(stereo not given)", "outcome": "inactive"}, {"smiles": "Nc1ccc(Oc2ccc(N)cc2)cc1", "outcome": "inactive"}, {"smiles": "Cc1cc(N=Nc2ccccc2C)ccc1N", "outcome": "inactive"}, {"smiles": "CCC(C)c1ccc(O)cc1", "note": "(stereo not given)", "outcome": "inactive"}, {"smiles": "Nc1ccc(Cc2ccc(N)cc2)cc1", "AC50": "2.04 µM (active)"}, {"smiles": "O=C(Nc1ccccc1)c1ccccc1I", "outcome": "inactive"}, {"smiles": "CNC(=O)Oc1cccc2c1OC(C)(C)C2", "AC50": "1.52 µM (active)"}, {"smiles": "Cc1cccc(N)c1N", "AC50": "1.07 µM (active)"}, {"smiles": "CCCCOC(=O)c1ccccc1C(=O)OCc1ccccc1", "outcome": "inactive"}, {"smiles": "Nc1ccc(Cl)cc1N", "outcome": "inactive"}, {"smiles": "c1ccc(N=Nc2ccccc2)cc1", "outcome": "inactive"}, {"smiles": "Brc1ccc(Oc2ccccc2)cc1", "outcome": "inactive"}, {"smiles": "CC(C)(C)C(O)(CCc1ccc(Cl)cc1)Cn1cncn1", "note": "(stereo not given)", "outcome": "inactive"}, {"smiles": "C=CCc1ccc2c(c1)OCO2", "outcome": "inactive"}, {"smiles": "Cc1ccc(N)c(N)c1", "outcome": "inactive"}, {"smiles": "Nc1ccc(N=Nc2ccccc2)cc1", "outcome": "inactive"}, {"smiles": "O=P(OCCCl)(OCCCl)OCCCl", "outcome": "inactive"}, {"smiles": "CC(C)(O)c1cnn2c(-c3ccc(F)c(-c4c(F)cccc4C#N)c3)cnc2n1", "outcome": "inactive"}, {"smiles": "CCOC(=O)[C@]1(c2ccccc2)Oc2ccccc2[C@@H]1N", "outcome": "inactive"}, {"smiles": "C[C@]12C=CC3=C4CCC(=O)C=C4CC[C@H]3[C@@H]1CC[C@@H]2O", "outcome": "inactive"}]}]}
